# Out of some 310,000 compounds screened, about 14,000 (4.5%) showed an effect of 50% or more. The effect is printed as a negative number. What follows is part of a selection rich in strong results, with near analogues and random picks from the rest.
# Molecular target: human ether-à-go-go-related gene (hERG) potassium channel (human, UniProt Q12809)
# Assay: primary screen, population patch clamp on CHO cells stably expressing hERG; higher = less effect of the substance
# 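Further: peak tail current of the secondary pulse compared with the same well before compound.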
# human ether-à-go-go-related gene (hERG) potassium channel, sequence (Q12809 whole entry, looked up): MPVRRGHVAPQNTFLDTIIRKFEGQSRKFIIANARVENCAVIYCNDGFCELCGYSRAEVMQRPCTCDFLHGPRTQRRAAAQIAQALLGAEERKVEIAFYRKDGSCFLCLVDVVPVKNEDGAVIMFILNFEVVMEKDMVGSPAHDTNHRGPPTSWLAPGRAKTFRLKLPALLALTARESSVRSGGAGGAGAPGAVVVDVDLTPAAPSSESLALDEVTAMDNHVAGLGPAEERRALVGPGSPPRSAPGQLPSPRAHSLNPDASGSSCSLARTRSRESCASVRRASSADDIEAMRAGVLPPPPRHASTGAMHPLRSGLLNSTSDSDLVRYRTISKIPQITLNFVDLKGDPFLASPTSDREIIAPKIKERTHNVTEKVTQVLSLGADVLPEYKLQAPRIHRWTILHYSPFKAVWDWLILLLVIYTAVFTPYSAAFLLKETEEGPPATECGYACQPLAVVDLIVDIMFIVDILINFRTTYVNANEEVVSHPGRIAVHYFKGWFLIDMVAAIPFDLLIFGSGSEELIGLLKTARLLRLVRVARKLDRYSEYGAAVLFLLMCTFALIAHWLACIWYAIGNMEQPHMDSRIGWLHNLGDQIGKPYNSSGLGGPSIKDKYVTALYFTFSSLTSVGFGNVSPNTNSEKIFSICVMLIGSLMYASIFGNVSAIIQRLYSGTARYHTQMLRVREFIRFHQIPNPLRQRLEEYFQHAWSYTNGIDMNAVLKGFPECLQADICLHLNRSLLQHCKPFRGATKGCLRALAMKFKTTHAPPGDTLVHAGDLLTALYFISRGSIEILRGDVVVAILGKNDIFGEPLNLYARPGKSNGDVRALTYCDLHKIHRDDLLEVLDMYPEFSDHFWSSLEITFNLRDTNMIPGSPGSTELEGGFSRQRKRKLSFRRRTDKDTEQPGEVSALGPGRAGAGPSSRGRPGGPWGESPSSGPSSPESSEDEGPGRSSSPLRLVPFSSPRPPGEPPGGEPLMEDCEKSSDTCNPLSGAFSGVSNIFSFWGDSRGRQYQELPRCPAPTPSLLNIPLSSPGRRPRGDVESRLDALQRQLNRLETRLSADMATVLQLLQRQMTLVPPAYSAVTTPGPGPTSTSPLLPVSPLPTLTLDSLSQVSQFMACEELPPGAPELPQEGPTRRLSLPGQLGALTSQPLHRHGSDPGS
row,SMILES,"hERG current change (%, negative = inhibition) at 10uM [%]"
1,CC(C)Nc1nnc(SCC(=O)N2CCN(C(=O)c3ccco3)CC2)s1,-2.72
2,CC1=C(C(=O)N2CCCC(N3CCN(c4cccc(C(F)(F)F)c4)CC3)C2)OCCO1 (centres unmarked),-17.9
3,CCC1CCCCN1CCCNC(=O)c1ccc2nc(N3CCCCC3)sc2c1 (centres unmarked),-34
4,CCc1nc2ccc(C(=O)NCCc3ccc(OC)c(OC)c3)cc2nc1CC,-0.0865
5,Cc1ccc(S(=O)(=O)N(C)CCCC(=O)Nc2cccc3ccccc23)cc1,-28.1
6,Cc1ccc(S(=O)(=O)NCCC(=O)N2CCC(C(N)=O)CC2)cc1C,-6.54
7,COC(=O)Cn1ncn2c(cc3oc(C)cc32)c1=O,13.1
8,CCN1CCN(CCCN(Cc2ccco2)C(=S)Nc2cc(Cl)ccc2C)CC1,-61.9
9,Cc1ccc(S(=O)(=O)Nc2cc(-c3ccccc3)nn2C)cc1Cl,12.2
10,O=C(CC1C(=O)NCCN1Cc1ccc(F)cc1)NCCN1CCCc2ccccc21 (centres unmarked),-66.1
11,COc1ccc(CCNCC(=O)Nc2ccc(C(=O)N3CCCCC3)cc2)cc1.O=C(O)C(=O)O,4.75
12,COc1cc(CCCN[C@H](CN)Cc2ccccc2)cc(OC)c1OC,-4.22
13,CCCCOP(=O)(c1ccc(N(C)C)cc1)C(O)c1ccc(OC)cc1 (centres unmarked),-2.61
14,COc1cccc(CN(C)C(=O)c2ccc(NS(=O)(=O)c3ccc(F)cc3)cc2)c1OC,-9.34
15,CCOc1ccc(C(=O)NCC(=O)N2CCN(c3ccc(C(F)(F)F)cn3)CC2)cc1,-7.32
16,COc1ccc2cc(C#N)c(SCC(=O)N3CC(=O)Nc4ccccc43)nc2c1,14.9
17,CN(CCc1ccccn1)Cc1ccc(Cl)cc1Cl,-64.3
18,CN=c1scc(-c2ccccc2F)n1/N=C(\C)c1cccnc1,-28.9
19,CC(=O)N/C(=C/c1ccc(Cl)cc1)C(=O)NCCc1c[nH]c2ccccc12,-20.8
20,COc1cccc(NC(=O)CSc2nnc(-c3ccco3)c(-c3ccco3)n2)c1,-59.6
21,Cc1ccc(CNC(=O)CN2CCCC(C)C2)cc1 (centres unmarked),-29.7

row,SMILES,"hERG current change (%, negative = inhibition) at 10uM [%]"
1,Cn1cccc1CC(=O)NNC(=O)Nc1ccccc1F,7.76
2,COc1cccc(NC(=O)Cc2cccs2)c1,14.4
3,CC(C)CN(CC(C)C)C(=O)c1cc2c(=O)n3ccccc3nc2s1,7.12
4,Cc1ccc(NC(=O)C2CSC3(C)CCC(=O)N23)cc1S(=O)(=O)N1CCOCC1 (centres unmarked),2.81
5,CCCn1c(N)c(C(=O)COC(=O)CNC(=O)c2ccc(C)c(C)c2)c(=O)n(C)c1=O,-78.1
6,O=C(O)/C(=C/c1cccnc1)NC(=O)c1ccccc1,20.3
7,COc1ccc(OCC(=O)NCCS(=O)(=O)N2CCN(c3ccc(F)cc3)CC2)cc1,-8.69
8,Cc1c(C(=O)OC2CCC(C)CC2)[nH]c2c1C(=O)CCC2 (centres unmarked),-3.25
9,COc1ccc(F)cc1C(=O)C1CCCN(Cc2ccc(O)cc2)C1 (centres unmarked),-52
10,CC(=O)Nc1ccc2c(c1)CCc1ccccc1-2,15.1
11,CC(=O)N1CCC(O)(c2cccc(C(F)(F)F)c2)CC1,12.7
12,O=C(Cn1nc(C(F)F)cc1C(F)F)N/N=C/c1ccc2c(c1)OCO2,24.7
13,O=C(CN1CCCCC1)Nc1cc(Cl)ccc1Oc1ccccc1,12.5
14,O=C(Nc1ccccc1)C(Cc1cccs1)c1nn[nH]n1 (centres unmarked),-0.965
15,N#Cc1c(-c2ccc(Cl)cc2)ccnc1N1CCOCC1,3.33
16,CC(C)NC(=O)C1CCN(C2CCN(C(=O)c3cc4c(s3)CCCCC4)CC2)CC1,-51.8
17,CN=C1CN(O)C(c2ccccc2)=c2cc(Cl)ccc2=N1,18.6
18,S=c1[nH]nc(-c2ccc3ccccc3n2)o1,17.2
19,COc1ccc(C(=O)NC(C)c2ccc(-n3ccnc3)cc2)c(OC)c1OC (centres unmarked),-53.1
20,CC(C)(C)c1csc(NC(=O)c2ccccc2O)n1,-0.0514
21,COc1cc2c(cc1OC)CN(C(=O)COc1ccc(C)c(C)c1)CC2,-11.9

row,SMILES,"hERG current change (%, negative = inhibition) at 10uM [%]"
1,O=C(c1ccc(OC2CCN(CCc3ccccc3)CC2)cc1)N1CCCC(O)C1 (centres unmarked),-2.05
2,CC1=C(C)C(=O)N(C(C)CCc2ccccc2)C1=O (centres unmarked),4.9
3,COc1ccccc1OCC(=O)NCC(c1cccs1)N1CCOCC1 (centres unmarked),-4.48
4,CCCC12CN3CC(C)(CN(C1)C3c1ccc([N+](=O)[O-])o1)C2=O (centres unmarked),-19.6
5,CN(C)CCN(C(=O)c1ccco1)c1nc2cc3c(cc2s1)OCCO3.Cl,-32.8
6,Cc1cc(Cl)ccc1OCC(=O)NNC(=O)c1ccco1,8.38
7,CCCN1CCN(CC(O)COC(c2ccc(OC)cc2)c2ccc(OC)cc2)CC1.O=C(O)C(=O)O (centres unmarked),-30.2
8,CCOC(=O)OC(C)OC1=C(C(=O)Nc2ccccn2)N(C)S(=O)(=O)c2ccccc21 (centres unmarked),16.1
9,O=C(OCC(=O)N1CCN(C(=O)c2ccco2)CC1)c1cc(-c2ccco2)nc2ccccc12,-69.7
10,O=C(c1cc(COc2ccc(F)cc2Cl)on1)N1CCC(c2ccncc2)CC1,-72.5
11,O=C(c1ccc([N+](=O)[O-])cc1)N1CCSC1c1ccc(Br)cc1 (centres unmarked),-64.2
12,Cc1cc(Cn2nc(-c3ccccc3)cc2C(=O)NCc2cccc(C(F)(F)F)c2)on1,10.8
13,CCOC(=O)C1=C2SCCN2C(=O)C(C#N)C1(C)C (centres unmarked),7.34
14,Cc1c(C)n(Cc2ccc(F)cc2)c2ccc(C(=O)NCCN3CCOCC3)cc12,-19.2
15,COc1ccc(C(=O)c2coc3ccc(O)c(CN(C)C)c23)cc1,-57.9
16,COc1ccccc1N1CCN(Cc2ccc(F)cc2)CC1,-14.7
17,O=C(OCc1cn(-c2ccc(Cl)c(Cl)c2)nn1)c1ccccc1Cl,-5.05
18,CC(C)(C)n1nnnc1C(c1cccnc1)N1CCN(C(=O)c2ccco2)CC1 (centres unmarked),-15.1
19,O=C1CC2(CCN(C(=O)C3CC(=O)N(c4ccc(F)cc4)C3)CC2)Oc2ccccc21 (centres unmarked),-78.7
20,CCOCCCNC(=O)CCc1nnc2n(CCC(C)C)c(=O)c3ccccc3n12,-22.5

# Source: article PMC4336329 (PLoS ONE, 2015)
